Data on nine compounds can be found in PubChem BioAssay (NCATS).

Experiment [1] has as its target Alpha-galactosidase A (Homo sapiens) (UniProt P06280). Description: Counterscreen for Glucocerebrosidase Inhibitors: qHTS Assay for Human alpha-Galactosidase at pH 4.5 (AID 992). Note: 0% is about no effect. Put shortly:
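Enzyme at 2 nM final was combined with compound (0.7 nM to 77 uM) and 80 uM 4-methylumbelliferyl alpha-D-galactopyranoside in 50 mM citric acid, 0.005% Tween-20, pH 4.5. After 20 min at room temperature, fluorescence was read (Ex 365/Em 440 nm); AC50 came from Hill fits.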

Experiment [2] addresses alpha-glucosidase (Oryza sativa, rice) (UniProt Q653V4). Description: Counterscreen for Glucocerebrosidase Inhibitors: qHTS Assay for Rice alpha-Glucosidase at pH 5.0 (AID 997).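 Note: 0% = full activity with enzyme and -100% = basal without enzyme.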 In short, it runs like this: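 Rice alpha-glucosidase (4 nM final) with 400 uM 4-methylumbelliferyl-alpha-D-glucopyranoside in citrate buffer pH 5.0, 20 min at room temperature, stopped at pH 10; fluorescence 365/440 nm, compounds 0.7 nM–77 uM, AC50 from Hill fits.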

Experiment [3] in a line: Validation of Assay for Modulators of Lamin A Splicing (AID 1459; active = well fitted curve in the direction sought with a large enough effect in the signal ratio; the % refers to the signal ratio;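 note: cells exposed to compound for two days before reading; 0% is about no effect; ratio rise marks activators and ratio drop marks inhibitors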). Put shortly: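 Splicing correction is reported by an EGFP-containing lamin A minigene in stably transfected S3 HeLa cells, while DsRed2 controls for viability and nonspecific signal. Cells are exposed to compounds for 48 hrs before the GFP over RFP ratio is taken.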
For experiment [4], the target named is DNA repair nuclease/redox regulator APEX1 (Homo sapiens) (UniProt P27695). The experiment can be described thus: qHTS Validation Assay for Inhibitors of the Human Apurinic/apyrimidinic Endonuclease 1 (APE1) (AID 1705;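 note: TAMRA fluorescence gain over two minutes as APE1 cuts a quenched THF abasic duplex; % is set by controls: 0 for no effect and ±100 for the full control effect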). Put shortly: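 Endonuclease activity of human APE1 is followed as dequenching when the enzyme incises a tetrahydrofuran abasic site in a short duplex labelled 5'-TAMRA/3'-BHQ-2 (50 nM final), after 15 min enzyme–compound preincubation at room temperature.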
Sequence of DNA repair nuclease/redox regulator APEX1 (Homo sapiens) (P27695 whole entry, looked up): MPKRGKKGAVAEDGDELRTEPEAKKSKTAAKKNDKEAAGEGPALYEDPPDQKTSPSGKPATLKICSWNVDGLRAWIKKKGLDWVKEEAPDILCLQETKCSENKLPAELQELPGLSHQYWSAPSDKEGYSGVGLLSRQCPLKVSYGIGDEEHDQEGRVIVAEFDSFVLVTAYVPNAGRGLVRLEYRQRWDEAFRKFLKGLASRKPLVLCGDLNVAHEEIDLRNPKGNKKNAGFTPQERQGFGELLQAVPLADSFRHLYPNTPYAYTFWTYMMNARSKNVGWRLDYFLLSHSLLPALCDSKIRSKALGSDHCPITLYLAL
A general note: In qHTS, concentration-response curves come from the screen itself.

The nature of experiment [5]: Counterscreen for APE1 Inhibitors: Fluorescent Dye Displacement Validation Assay (AID 1707).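 Note: plate controls were ThO with dsDNA and no compound for no effect and ThO without dsDNA for full effect.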 Put shortly: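 Thiazole Orange displacement from dsDNA: 250 nM ThO with 50 nM TAMRA-labelled abasic-site (tetrahydrofuran) duplex in 50 mM Tris-HCl pH7.5, 50mM NaCl, 2 mM MgCl2, 0.01% Tween-20. Loss of endpoint fluorescence (ex 480 nm, em 540 nm) flags DNA binders.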
For orientation: The purpose of a counterscreen is to sort out artefacts and off-target activity.

Experiment [6] has as its target Endonuclease 4 (Escherichia coli (strain K12)) (UniProt P0A6C1). Description: Counterscreen for APE1 Inhibitors: qHTS Validation Assay for Inhibitors of Endonuclease IV (AID 1708). Note: % is set by controls: 0 for no effect and ±100 for the full control effect. Put shortly:
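E. coli EndoIV at 2 nM final, preincubated 15 min at room temperature with compound, then 50 nM TAMRA/BHQ-2 THF abasic-site duplex added. Buffer: 50 mM Tris-HCl pH 7.5, 50 mM NaCl, 2 mM MgCl2, 1 mM DTT, 0.01% Tween-20. Kinetic fluorescence increase, third minus first read.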

Experiment [7] is described as follows: qHTS for differential inhibitors of proliferation of Plasmodium falciparum line GB4 (AID 1816).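 For activity change, negative = inhibition: 0% = vehicle DMSO and -100% = reference inhibitor.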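 Note: parasite growth measured after 72 h incubation.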 Note: potency is the fitted concentration of half-maximal effect. The following applies: Potency: Plasmodium falciparum GB4 proliferation inhibition.
A short description of experiment [8]: qHTS Assay for Lipid Storage Modulators (AID 1519; calls by dose curve; for activity change, negative = inhibition: % is set by controls: 0 for no effect and ±100 for the full control effect). The following applies: Drosophila S3 cells, BODIPY lipid droplet/cell ratio, laser cytometry, cells loaded with oleic acid. Put shortly: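 Cells seeded at 5,000 per well were treated with compounds over a concentration series and loaded with oleic acid (400 uM, as added). Lipid droplet fluorescence (488 nm excitation, 500-530 nm channel) was read by laser-scanning cytometry and normalized to 20 uM Triacsin C.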

Experiment [9] in a line: qHTS for differential inhibitors of proliferation of Plasmodium falciparum line 7G8 (AID 1815).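 For activity change, negative = inhibition: plate controls were vehicle wells for no effect and reference inhibitor wells for full effect.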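 Note: parasite growth measured after three days of incubation.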 Note: potency is the fitted concentration of half-maximal effect.
Experiment [10] can be described thus: qHTS for differential inhibitors of proliferation of Plasmodium falciparum line 3D7 (AID 1876). Note: potency is the fitted concentration of half-maximal effect.
Experiment [11] can be described thus: Cell Viability - LYMP2-012 (AID 982).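 Note: cellular ATP by luciferase luminescence where a drop means cytotoxicity; cells exposed to compound for one day before reading; 0% = DMSO only and full loss = 92 µM tetraoctylammonium bromide; nearly all actives have a fitted effect of over 55% in size.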
Experiment [12] can be described thus: Cell Viability - LYMP2-014 (AID 983).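 Note: plate controls were DMSO only for no effect and 92 µM tetraoctylammonium bromide for full effect; nearly all actives have a fitted effect of over 50% in size.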 Put shortly:
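Luminescent ATP signal (CellTiter-Glo, 30 min at room temperature) serves as the viability read-out after 24 hr compound exposure at 37 C. Cells were seeded at 2500 per well and settled 5 hr beforehand.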

Experiment [13] in a line: Cell Viability - LYMP2-016 (AID 984).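 Note: cells exposed to compound for 24 hours at 37 °C; % is set by controls: 0 for no effect and ±100 for the full control effect; nearly all actives have a fitted effect of over 55% in size.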 In short, it runs like this: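 Acute toxicity in a Coriell human lymphoblastoid line is scored as loss of intracellular ATP over 24 h of treatment in complete medium. CellTiter-Glo signal is fitted across concentrations with the Hill equation to give AC50.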
A short description of experiment [14]: Cell Viability - LYMP2-018 (AID 985).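 Note: plate controls were DMSO only for no effect and tetraoctylammonium bromide at 92 µM for full effect; nearly all actives have a fitted effect of over 50% in size.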 Put shortly: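 Luminescent ATP signal (CellTiter-Glo, read after 30 min at room temperature) reports viable cells after 24 hr compound treatment at 37 C. Concentration-response data were fitted to the standard Hill equation for AC50.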
Experiment [15] is described as follows: Cell Viability - LYMP2-020 (AID 986).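 Note: plate controls were DMSO only for no effect and tetraoctylammonium bromide at 92 µM for full effect; nearly all actives have a fitted effect of over 55% in size.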 Put shortly:
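Luminescent ATP signal (CellTiter-Glo, 30 min at room temperature) is the read-out after 24 h compound treatment of lymphoblastoid cells at 37 C. AC50 values come from Hill-equation fits across concentrations.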

A short description of experiment [16]: Cell Viability - LYMP2-022 (AID 987).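 Note: 0% = DMSO alone and full effect = tetraoctylammonium bromide at 92 µM; nearly all actives have a fitted effect of over 55% in size.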 Put shortly: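 qHTS: human lymphoblastoid cells 2500/well; 5 hr 37 C; cpd added; 24 hr 37 C; CellTiter-Glo, 30 min RT; luminescence. AC50 via Hill fit; tetraoctylammonium bromide positive ctrl.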
The nature of experiment [17]: Cell Viability - LYMP2-024 (AID 988).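 Note: plate controls were DMSO only for no effect and 92 µM tetraoctylammonium bromide for full effect; nearly all actives have a fitted effect of over 60% in size.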 In short, it runs like this:
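Steps: seed 2500 cells/well, 5 hr 37 C; add compound, 24 hr 37 C; add CellTiter-Glo, 30 min room temperature; read luminescence. AC50 derived by Hill modelling of concentration-dependent ATP loss.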

Experiment [18] is described as follows: Cell Viability - LYMP2-026 (AID 989). Note: % is set by controls: 0 for no effect and ±100 for the full control effect; nearly all actives have a fitted effect of over 50% in size. Put shortly: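 Luminescent ATP signal (CellTiter-Glo, 30 min room temperature) measures viable lymphoblastoid cells after 24 hr compound treatment at 37 C. Decreased ATP reflects acute toxicity; AC50 values come from Hill-equation modeling.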
Experiment [19] is described as follows: Cell Viability - LYMP1-002 - Assay at 24 hr (AID 993). Note: % is set by controls: 0 for no effect and ±100 for the full control effect. Put shortly: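 Cells plated 2500/well, 5 hr 37 C; compounds added, 24 hr 37 C; CellTiter-Glo added, 30 min RT; luminescence read. Tetraoctylammonium bromide positive control. Hill-equation AC50.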
Experiment [20] in a line: Cell Viability - LYMP1-002 - Assay at 40 hr (AID 994).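 Note: 0% = DMSO only and full inhibition = 92 µM tetraoctylammonium bromide; nearly all actives have a fitted effect of over 60% in size.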 In short, it runs like this:
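Luminescent ATP signal served as the viability readout, with decreases taken as toxicity. Cells were treated with compounds across a concentration range for 40 hours at 37 C, and AC50 values came from standard Hill modeling.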

The mark [21] stands for this setting: measured here: cell count channel max response.
The mark [22] stands for this setting: measured here: lipid channel max response.

Each structure is given as a SMILES string. Several values for one entry are separate records, joined by “and”; a condition that tells them apart may be missing. Equal values may be shown once. Inconclusive results are not listed. Activity calls are given as the source filed them. Unless noted, calls come from the whole dose curve; as a rule, active = well fitted curve in the direction sought with a large enough effect; inconclusive = small, poorly fitted or top-dose-only effect, or another doubt; inactive = no such curve, though single readings can be large; an effect the other way counts as inactive or inconclusive.

Sequence of Alpha-galactosidase A (Homo sapiens) (P06280 whole entry, looked up): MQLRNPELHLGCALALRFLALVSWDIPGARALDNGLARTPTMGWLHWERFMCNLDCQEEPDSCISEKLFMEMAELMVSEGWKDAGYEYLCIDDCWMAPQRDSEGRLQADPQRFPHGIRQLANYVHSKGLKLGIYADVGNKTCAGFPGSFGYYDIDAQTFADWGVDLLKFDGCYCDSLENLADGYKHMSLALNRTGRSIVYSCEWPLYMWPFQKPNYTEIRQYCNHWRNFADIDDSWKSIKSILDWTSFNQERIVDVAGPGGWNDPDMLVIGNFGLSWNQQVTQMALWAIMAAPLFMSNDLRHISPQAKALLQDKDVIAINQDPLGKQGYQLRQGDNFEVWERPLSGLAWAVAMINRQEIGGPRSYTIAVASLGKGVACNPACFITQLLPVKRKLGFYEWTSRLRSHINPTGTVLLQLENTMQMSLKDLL

On to `COC(=O)[C@@H](N)Cc1ccc(O)c(O)c1`, for which the outcome in experiment [1], in [2], in experiment [3] and in experiment [5] was inactive. For the same compound, the Potency result in experiment [4] and in experiment [6] was “inactive” in each case. Moreover, the Potency in [7] was 14.1 µM (active).

In the case of `Cc1ccc(S(=O)(=O)NC(=O)NN2CCCCCC2)cc1`, the compound was classed as inactive in experiment [1], in [2], in experiment [3] and in experiment [5]. Besides, the activity change, negative = inhibition in experiment [8] (at 25.7 µM (top of the series)) is 0.497% (inactive); in experiment [8] (at 57.5 µM (top of the series)), 9.8% (inactive). Moreover, the max response is 0.635% and 17.7% in experiment [8] (setting [21]); 2.19% and 33.1% in experiment [8] (setting [22]). The Potency entry in experiment [4], in experiment [9], in experiment [7] and in experiment [10] was “inactive” throughout.

Turning to `NC(=O)N1c2ccccc2C=Cc2ccccc21`, the Potency result in [11], in experiment [14], in [15], in [16], in [17] and in experiment [20] was “inactive” in each case. Besides, the Potency result in experiment [4], in experiment [6], in [9], in experiment [7] and in experiment [10] was “inactive” each time. The compound was called inactive in experiment [12], in experiment [13], in experiment [18], in experiment [1], in experiment [19] and in experiment [2]. Also, the compound was classed as inactive in [5]. For the same compound, the activity change, negative = inhibition in experiment [8] (at 25.7 µM (top of the series)) is -0.889% (inactive). Besides, the max response in [8] (setting [21]) was -0.817%; in experiment [8] (setting [22]), -5.44%.

As for `CC1=NS(=O)(=O)c2cc(Cl)ccc2N1`, the compound was called inactive in experiment [1], in experiment [2] and in experiment [5]. The activity change, negative = inhibition in [8] (at 25.7 µM (top of the series)) was 4.02% (inactive); in [8] (at 57.5 µM (top of the series)), 14.6% (inactive). Also, the max response in [8] (setting [21]) was 8.52% and 9.84%; in experiment [8] (setting [22]), 14.7% and 27.6%. The Potency entry in experiment [4], in [6], in experiment [9], in experiment [7] and in experiment [10] was “inactive” each time.

In the case of `COC(=O)C1=C(C)NC(C)=C(C(=O)OCCN(C)Cc2ccccc2)C1c1cccc([N+](=O)[O-])c1` (stereo unspecified), the activity change, negative = inhibition in experiment [8] (at 57.5 µM (top of the series)) was 2.25% (inactive). In addition, the figures for the max response in experiment [8] (setting [21]) and in [8] (setting [22]) were -9.5% and -7.38%, respectively. Further, the Potency entry in experiment [4] was “inactive”. In addition, the compound was called inactive in [5].

Consider `CN(C)CCOC(=O)COc1ccc(Cl)cc1`, for which the compound was called inactive in experiment [1], in [2] and in experiment [5]. Also, the activity change, negative = inhibition is 0.143% (inactive) in [8] (at 25.7 µM (top of the series)); 11.6% (inactive) and 1.09% (inactive) in experiment [8] (at 57.5 µM (top of the series)). Moreover, the max response in [8] (setting [21]) is 1.9% and 22.5% and -10.8%; in experiment [8] (setting [22]), 1.25% and 39.9% and -9.35%. Also, the Potency result in experiment [4], in experiment [9] and in experiment [10] was “inactive” in each case.

In the case of `CCCC(C(=O)OCCN(CC)CC)(c1ccccc1)c1ccccc1`, the result in [1], in [2] and in [5] was inactive. The activity change, negative = inhibition was -1.67% (inactive) in experiment [8] (at 25.7 µM (top of the series)); -2.92% (inactive) and 2.44% (inactive) in [8] (at 57.5 µM (top of the series)). For the same compound, the max response was -3.68% and -8.12% and 19.2% in experiment [8] (setting [21]); -5.52% and -10.9% and 21.5% in experiment [8] (setting [22]). Moreover, the Potency result in experiment [4] and in experiment [6] was “inactive” throughout. The Potency is 1.78 µM (active) in experiment [9], 3.16 µM (active) in experiment [7] and 2.24 µM (active) in [10].

In the case of `CN(C)CCN(Cc1cccs1)c1ccccn1`, the result in experiment [1], in [2] and in experiment [5] was inactive. The activity change, negative = inhibition in experiment [8] (at 25.7 µM (top of the series)) is 0.542% (inactive); in experiment [8] (at 57.5 µM (top of the series)), 3.3% (inactive). Besides, the max response is 2.28% and 15.7% in experiment [8] (setting [21]); 3.57% and 22% in experiment [8] (setting [22]). The Potency result in experiment [4], in [6] and in experiment [10] was “inactive” throughout. Moreover, the Potency in [7] is 5.62 µM (active).

Take `CN(C)CCCN1c2ccccc2Sc2ccccc21`: the compound was called inactive in [1], in experiment [2] and in experiment [5]. The activity change, negative = inhibition is 0.5% (inactive) in experiment [8] (at 25.7 µM (top of the series)); 7.75% (inactive) and 0.211% (inactive) in experiment [8] (at 57.5 µM (top of the series)). Also, the max response is -16.2% and -4.1% and -25% in [8] (setting [21]); -14.8% and 2.83% and -21.3% in [8] (setting [22]). Moreover, the Potency result in experiment [4] and in experiment [6] was “inactive” each time. Also, the Potency was 11.2 µM (active) in [9] and 10 µM (active) in [7].
